D1 agonist = Allosteric Agonists of the Human D1 Dopamine Receptor: qHTS; D(1A) dopamine receptor (Homo sapiens), P21728; HEK293 T-REx D1 cells, calcium flux, agonist mode; activation, % at 2 µM; hit rate 1% among 360,000; in the data active means activation above about 30%; further: 0% is about no effect
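Inducible HEK293 T-REx D1 cells, force-coupled to calcium signalling, were plated at 4000 cells/well with tetracycline and held overnight at 30 C. After no-wash calcium dye loading, compound-evoked calcium rise over 180 s flagged agonists.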
D1 antag = Antagonist of Human D 1 Dopamine Receptor: qHTS; AID 504652, 2011; HEK293 TREx D1 cells, calcium flux, dopamine EC80; stronger effect = lower value; D(1A) dopamine receptor (Homo sapiens), P21728; activity change, negative = inhibition, % at 10 µM; hit rate 3.2% among 360,000; in the data active means activity change below about -30%; further: on the % scale 0 is the no-effect control and ±100 the full control effect
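Antagonism measured as reduced calcium response to an EC80 dopamine addition following 180 s compound pre-read; cells were inducible HEK293 Trex D1 plated overnight at 30 C, read kinetically at 1 cycle/sec.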
D1 PAM = Potentiators of Human D1 Dopamine Receptor: qHTS; D(1A) dopamine receptor (Homo sapiens), P21728; HEK293 TREx D1 cells, calcium flux, dopamine EC20 potentiation; potentiation, % at 10 µM; hit rate 0.036% among 360,000; AID 504651, 2011; in the data active means potentiation above about 30%; further: 0% is about no effect
DRD3 agonist = qHTS of D3 Dopamine Receptor Agonist: qHTS | D(3) dopamine receptor (Homo sapiens), P35462 | D3R DiscoveRx beta-arrestin cells, luminescence, 90 min | max activation, % | hit rate 0.58% among 410,000 | AID 652048, 2013; in the data active means max activation above about 30%; further: 0% is about no effect
Target sequence (P35462 whole entry, looked up): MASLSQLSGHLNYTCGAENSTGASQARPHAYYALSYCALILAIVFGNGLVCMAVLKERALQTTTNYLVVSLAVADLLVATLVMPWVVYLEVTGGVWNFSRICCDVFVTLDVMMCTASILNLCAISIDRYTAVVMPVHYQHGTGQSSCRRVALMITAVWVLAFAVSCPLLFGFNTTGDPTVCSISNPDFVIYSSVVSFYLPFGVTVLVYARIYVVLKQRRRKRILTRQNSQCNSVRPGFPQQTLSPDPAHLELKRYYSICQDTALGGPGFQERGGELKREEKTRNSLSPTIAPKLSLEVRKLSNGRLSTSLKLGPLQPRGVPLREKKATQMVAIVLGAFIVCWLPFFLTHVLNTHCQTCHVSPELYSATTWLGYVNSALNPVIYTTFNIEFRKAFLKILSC
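Cells at 1500/well, incubated overnight, then treated with pinned compounds (dopamine as control) for 90 min at 37 degrees C. DiscoveRx reagent added for 30 - 60 minutes at room temperature; luminescence read.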
DRD3 antagonist = qHTS of D3 Dopamine Receptor Antagonist: qHTS; AID 652054, 2013; D(3) dopamine receptor (Homo sapiens), P35462; hit rate 2.5% among 360,000; max response, negative = inhibition, %; D3R cells, DiscoveRx beta-arrestin luminescence, antagonist mode; stronger effect = lower value; in the data active means max response below about -50%; further: on the % scale 0 is the no-effect control and ±100 the full control effect
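Cells plated overnight at 1500 cells/well, then exposed to library compounds with dopamine controls for 90 minutes at 37 degrees C. DiscoveRx reagent added for 30–60 minutes at room temperature; luminescence read, quantitative HTS format.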
Starred values were filed as active, the others as inactive; ! = repeats disagree. Sampled rows, rich in hits. Any-hit rate of the full collection: about 6.1%.

For COc1ccc([C@H]2C[C@@H](n3cc(-c4ccc(F)cc4)nn3)[C@H](O)CN2C(=O)c2cccs2)cc1 the results were DRD3 agonist 3.3 and DRD3 antagonist -3.6.
Screening Cn1cc(/C=C/c2cc[n+](C)cc2)c2cc(Cl)ccc21 returned D1 agonist 23.5, D1 antag -2.8, D1 PAM -6.2, DRD3 agonist -15.3 and DRD3 antagonist 12.0.
For CCOc1cccc(C(=O)N2CCC(c3nc4ccccc4s3)CC2)c1 the results were D1 agonist 0.2, D1 antag -35.7*, D1 PAM -1.6 and DRD3 agonist 4.2.
Screening CC(C)c1ccccc1NC(=O)CNCCc1ccc(C(F)(F)F)cc1 returned D1 agonist 35.6*, D1 antag -1.0, D1 PAM -1.9, DRD3 agonist -15.8 and DRD3 antagonist -5.2.
For O=C(Nc1nc2c(s1)CCCC2)c1ccc(N2C(=O)CCC2=O)cc1 the results were D1 agonist 2.9, D1 antag -71.0*, D1 PAM -7.1, DRD3 agonist -1.5 and DRD3 antagonist -24.2.
For CNCc1ccccc1Sc1ccc(OC)cc1 the results were D1 agonist 8.6, D1 antag 8.1, D1 PAM -1.1, DRD3 agonist -2.6 and DRD3 antagonist inconclusive.
For Cc1ccc(NC(=O)CCc2ccc(C)o2)c(C)c1 the results were D1 agonist 32.2*, D1 antag 30.0, D1 PAM -0.1, DRD3 agonist -1.3 and DRD3 antagonist 4.2.
For Brc1ccc2nc(-c3ccco3)c(Cc3ccsc3)n2c1 the results were DRD3 agonist -0.9 and DRD3 antagonist 7.5.
Screening O=C(/C=C/c1ccccc1)c1ccc2c(c1)OCO2 returned D1 agonist 3.9, D1 antag -5.0, D1 PAM 5.3, DRD3 agonist -18.7 and DRD3 antagonist 0.0.
Screening Cc1cc2nc3c(=O)[nH]c(=S)[nH]c3nc2cc1NC(=O)C(F)(F)F returned D1 agonist 64.0*, D1 antag 0.4, D1 PAM 1.1, DRD3 agonist 0.2 and DRD3 antagonist -12.1.
For CCCNC(=O)c1ccccc1NC(=O)c1nsc2ccccc12 the results were D1 agonist -0.9, D1 antag -0.2, D1 PAM -2.8 and DRD3 agonist -10.3.
Cc1c(C(=O)Nc2cccc(C(F)(F)F)c2)oc2ccc(S(=O)(=O)N3CCC4(CC3)OCCO4)cc12 was read as D1 agonist -1.3, D1 antag -9.0, D1 PAM -0.1 and DRD3 agonist 11.9.
`O=C(O)[C@@H](O)[C@H](O)[C@H](O)[C@@H](O)C(=O)O` (tested in a mixture with another compound) gave DRD3 agonist -1.1.
`COc1cc(C(=O)NCCc2csc(-c3ccc(Cl)cc3)n2)cc(OC)c1OC` gave D1 agonist 4.0, D1 antag -6.0, D1 PAM -2.7 and DRD3 agonist 41.4*.
Screening O=C(Nc1ccc(Oc2ccc(C(F)(F)F)cn2)c(Cl)c1)C1CC1 returned D1 agonist 8.4, D1 antag -32.1*, D1 PAM -3.8, DRD3 agonist 5.0 and DRD3 antagonist -19.2.
For Cc1ccc(CN2CCN(Cc3cccc4c3OCO4)CC2CCO)cc1 (stereo unspecified) the results were D1 agonist 3.8, D1 antag -1.8, D1 PAM 4.8, DRD3 agonist -28.1 and DRD3 antagonist -93.9*.
Screening CCOC(=O)c1c(C)[nH]c(NC(=O)NNC(=O)c2ccc(OC)cc2)c1C returned D1 agonist 1.9, D1 antag -1.5, DRD3 agonist 1.9 and DRD3 antagonist -0.5.
CC(C)(C)NNC(=S)Nc1ccc(S(=O)(=O)N2CCOCC2)cc1 was read as D1 agonist 3.4, D1 antag 4.9, D1 PAM 17.0, DRD3 agonist 31.7* and DRD3 antagonist 6.0.
For CCc1nnc(N/N=C/c2ccccc2Cl)n1N the results were D1 agonist -0.3, D1 antag 15.1, D1 PAM 0.8, DRD3 agonist -13.6 and DRD3 antagonist -63.2*.
Screening CCn1c(=O)c(C(=O)Nc2nc3ccccc3[nH]2)c(O)c2ccccc21 returned D1 agonist 1.2, D1 antag 0.5, D1 PAM -7.5, DRD3 agonist 4.2 and DRD3 antagonist -61.7*.
For Cc1ccc(NC(=O)C2CCN(S(=O)(=O)c3c(C)noc3/C=C/c3ccco3)CC2)cc1C the results were D1 agonist 2.9, D1 antag -2.5, D1 PAM 3.3 and DRD3 agonist -11.3.
`COc1ccc(CNC(=O)c2ccc(C(C)C)cc2)cc1` gave D1 agonist 2.7, D1 antag -46.6*, D1 PAM -4.5, DRD3 agonist -2.2 and DRD3 antagonist 9.6.
`Cc1csc(NC(=O)c2cc(-c3ccco3)nc3ccccc23)n1` gave D1 agonist -0.6, D1 antag -31.0*, D1 PAM -6.4, DRD3 agonist -19.1 and DRD3 antagonist 1.4.
For CC(=O)c1ccc2c3c(cccc13)C(=O)N(c1c(C)nn(C)c1C)C2=O the results were D1 agonist 5.1, D1 antag 2.0, D1 PAM -2.2, DRD3 agonist -5.0 and DRD3 antagonist 37.3.
Screening COc1cccc(CNC(=O)Cn2cc3c(n2)-c2c(oc(C(=O)N4CCCC4)c2C)CC3)c1OC returned D1 agonist 0.8, D1 antag 7.1, D1 PAM 3.6 and DRD3 agonist 14.0.
For CCCCNC(=O)c1ccc2c(=O)n(-c3ccccc3)c(=O)[nH]c2c1 the results were D1 agonist 1.4, D1 antag -64.5*, D1 PAM -1.6 and DRD3 agonist 1.0.
Screening CCOc1ccccc1NC(=O)COC(=O)/C=C/c1ccc(OC)c(OC)c1 returned D1 agonist 6.2, D1 antag -38.2*, D1 PAM -4.5, DRD3 agonist -4.4 and DRD3 antagonist 2.1.
For CCC(CO)Oc1cc(NC(=O)c2ccc([N+](=O)[O-])cc2)c2ncn(C(C)C)c2c1 (stereo unspecified) the results were DRD3 agonist 2.5 and DRD3 antagonist -60.5*.
`Cc1cc2c(cc1S(=O)(=O)Nc1cccc(Cl)c1C)OCCN2C` gave D1 agonist 0.1, D1 antag 0.2, D1 PAM 2.5 and DRD3 agonist -8.6.
